Hits are enriched below; roughly 1.1% of the tested compounds scored in any of these assays.
PriA SSB inh – blocks PriA binding to SSB C-terminal tail; AlphaScreen SSBct-PriA binding, biotinylated peptide; inhibition, % at 33 µM; 0.6% of 430,000 active; in the data active means inhibition mostly above about 37%, no sharp cut-off; inactive means mostly below about 20%;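 further: plate controls were negative control peptide for no effect and reference peptide for full effect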
RecA intein inh – blocks M. tuberculosis RecA intein splicing. inhibition, % (no concentration beside the values). 0.75% of 290,000 active. P9WHJ3. AID 2221. cell-free RecA intein splicing, fluorescence; in the data active means inhibition above about 30%;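 further: 0% = vehicle wells and 100% = reference inhibitor control wells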
Rv3671c inh – inhibits the M. tuberculosis serine protease Rv3671c. P9WHR9. inhibition, % at 5.96 µM. 0.048% of 320,000 active; in the data active means inhibition above about 38%;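 further: extracellular domain of Rv3671c used as enzyme; 0% = enzyme with DMSO and 100% = no enzyme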
Mtb betalactam – beta-lactam sensitization of Mtb H37Rv; M. tuberculosis H37Rv growth with meropenem, percent inhibition; 0.27% of 330,000 active; inhibition, % at 25 µM; AID 434955;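 further: growth measured after seven days incubation then overnight dye step; 0% = bacteria only wells and 100% = bacteria with antibiotic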
UGM FP inh – Mtb UDP-galactopyranose mutase inhibition; P9WIQ1; purified UGM, fluorescence polarization probe displacement; inhibition, % at 10 µM; 0.06% of 320,000 active; AID 504406; in the data active means inhibition above about 10%, passing the limit was not always enough
Target sequence (P9WIQ1 whole entry, looked up): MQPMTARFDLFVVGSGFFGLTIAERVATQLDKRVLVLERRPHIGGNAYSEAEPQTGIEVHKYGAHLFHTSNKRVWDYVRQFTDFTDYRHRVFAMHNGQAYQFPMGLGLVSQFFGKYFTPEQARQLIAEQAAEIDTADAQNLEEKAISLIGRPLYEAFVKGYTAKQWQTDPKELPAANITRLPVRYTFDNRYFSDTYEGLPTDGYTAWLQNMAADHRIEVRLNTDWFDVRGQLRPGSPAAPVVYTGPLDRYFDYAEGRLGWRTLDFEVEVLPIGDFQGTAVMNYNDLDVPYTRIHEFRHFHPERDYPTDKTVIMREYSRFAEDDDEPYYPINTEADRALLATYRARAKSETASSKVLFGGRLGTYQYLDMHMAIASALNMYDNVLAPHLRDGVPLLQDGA
GFP chromo cs – counter-screen GFP chromophore formation inhibition; shares compounds with RecA intein inh; cell-free GFP chromophore formation, fluorescence; EC50, µM; 83% of 2,100 active
Numbers without * were called inactive. Unless noted, how the calls were made is not given here.

Screening CCOC(=O)C1=C(c2ccccc2)NC(N)=NC1c1ccc(OCc2ccc(Cl)cc2)c(OC)c1 (stereo unspecified) returned PriA SSB inh 31.8, RecA intein inh 49.2*, Rv3671c inh 10.7, Mtb betalactam 100.2, UGM FP inh -3.9 and GFP chromo cs >12.
For CC(C)(C)c1cc(C(c2cccnc2)N2CCN(CCO)CC2)cc(C(C)(C)C)c1O (stereo unspecified) the results were PriA SSB inh 1.0, RecA intein inh 37.9*, Rv3671c inh 12.3, Mtb betalactam 100.6, UGM FP inh -2.5 and GFP chromo cs 35.3*.
Cc1nc([N+](=O)[O-])c(N2CCN(Cc3ccccc3)CC2)n1Cc1ccccc1 was read as PriA SSB inh 3.3, RecA intein inh 4.1, Rv3671c inh -6.3, Mtb betalactam -9.0 and UGM FP inh -1.2.
For C=C1[C@@H]2CC[C@H]3[C@]4(C)C[C@H](O[C@@H]5OC(CO)[C@@H](OSOOO)[C@H](OS(=O)(=O)O)[C@H]5OC(=O)CC(C)C)C[C@@H](C(=O)O)[C@H]4CC[C@]3(C2)[C@H]1O (stereo partly specified) the results were PriA SSB inh 1.5.
CCOc1ccc(N=Nc2c(N)[nH][nH]c2=O)cc1 was read as PriA SSB inh 12.4, RecA intein inh 53.9*, Rv3671c inh 5.1, Mtb betalactam 56.8, UGM FP inh 1.4 and GFP chromo cs 17.8*.
For CC(C)(C)c1ccc(C2CC2C(=O)NN=Cc2ccc[nH]2)cc1 (stereo unspecified) the results were PriA SSB inh 33.9.
CCOC(=O)c1ccc(-n2[nH]c(-c3ccccc3)cc2=O)cc1 was read as PriA SSB inh -10.2, RecA intein inh 66.7*, Rv3671c inh -52.0, Mtb betalactam -1.0, UGM FP inh -1.1 and GFP chromo cs 3.34*.
`O=C(NN=C(CC(=O)c1cccs1)C(F)(F)F)c1ccc(O)cc1` gave PriA SSB inh 7.4.
O=S(=O)(c1ccccc1S(=O)(=O)N1CCCCC1)N1CCCCC1 was read as PriA SSB inh -9.5, RecA intein inh -11.3, Rv3671c inh 0.0, Mtb betalactam -2.7 and UGM FP inh -3.6.
For Cn1c(-[n+]2c(-c3ccccc3)cc(-c3ccccc3)cc2-c2ccccc2)nc2c([N+](=O)[O-])cccc21 the results were PriA SSB inh 21.6, RecA intein inh 33.4*, Rv3671c inh -0.7, Mtb betalactam 56.2, UGM FP inh -0.3 and GFP chromo cs 29.9*.
For CCN1CCN(c2oc(-c3ccc(S(=O)(=O)N4CCC(C)CC4)cc3)nc2C#N)CC1 the results were PriA SSB inh 9.0.
For CCCNC1=C(N(C(C)=O)c2cccc(F)c2)C(=O)c2ccccc2C1=O the results were PriA SSB inh 16.7, RecA intein inh 63.1*, Rv3671c inh -90.5, Mtb betalactam 99.4, UGM FP inh 0.9 and GFP chromo cs 14.5*.
Screening CC1=NNC(=O)C1CCC(=O)N/N=C/c1ccc(C)cc1 (stereo unspecified) returned PriA SSB inh inactive, RecA intein inh -4.0, Rv3671c inh 12.3, Mtb betalactam -9.2 and UGM FP inh 3.5.
Screening O=C(CCl)c1cc2c3c(c1)CC(=O)N3CCC2 returned PriA SSB inh -2.0, RecA intein inh 43.6*, Rv3671c inh 0.6, Mtb betalactam 99.0, UGM FP inh 0.2 and GFP chromo cs 38.6*.
Screening CCOC(=O)C1=C(O)c2ccccc2C(=O)/C1=C\c1ccc(CC)cc1 returned PriA SSB inh 13.8, RecA intein inh 48.6*, Rv3671c inh -76.0, Mtb betalactam 7.2, UGM FP inh -0.3 and GFP chromo cs 5.08*.
`CCCC(=O)NCCc1ccc2c(c1)CCCN2CCC` gave PriA SSB inh 28.0.
For COC(=O)Cc1[nH]nc2c1C(c1c[nH]c3ccccc13)C(C#N)=C(N)O2 (stereo unspecified) the results were PriA SSB inh -6.5, RecA intein inh 86.5*, Rv3671c inh -6.0, Mtb betalactam 6.2, UGM FP inh 0.9 and GFP chromo cs >38.
Screening Cc1cc(=O)n(-c2ccccc2Cl)[nH]1 returned PriA SSB inh -12.1, RecA intein inh 87.3*, Rv3671c inh -159.1, Mtb betalactam 1.2, UGM FP inh -2.3 and GFP chromo cs 17.9*.
CNC(=S)NN=Cc1ccco1 was read as PriA SSB inh -6.5.
Cc1cc(C)n(-c2ccc(C(=O)O)cc2)n1 was read as PriA SSB inh 9.0, RecA intein inh -1.2, Rv3671c inh 2.8, Mtb betalactam -0.1 and UGM FP inh 0.7.
For Cc1ccc(SCC(=O)OCC(=O)N(CCC#N)c2ccccc2)cc1C the results were PriA SSB inh -9.4, RecA intein inh 6.2, Rv3671c inh 13.3, Mtb betalactam 1.5 and UGM FP inh 2.7.
`O=C(NCC1(c2cccs2)CCCC1)Nc1ccccc1C(F)(F)F` gave PriA SSB inh -8.0.
Cc1ccc(N(C(=O)CNC(=O)c2ccco2)C(C(=O)NC2CCCCC2)c2cccnc2)cc1C (stereo unspecified) was read as PriA SSB inh 2.3, RecA intein inh -0.8, Rv3671c inh 2.5, Mtb betalactam -1.2 and UGM FP inh -0.4.
Screening COC1=C(N)C(=O)c2nc(-c3nc(C(=O)O)c(C)c(-c4ccc(OC)c(OC)c4O)c3N)ccc2C1=O returned PriA SSB inh -10.8, Rv3671c inh 3.9 and Mtb betalactam 80.1.
CCN(CC)CCNC(=O)c1ccc2c(c1NCCO)C(=O)c1ccccc1C2=O was read as PriA SSB inh 15.7, RecA intein inh 78.4*, Rv3671c inh -25.6, Mtb betalactam 28.0, UGM FP inh 0.9 and GFP chromo cs 6.89*.
For COc1ccc(-c2ccc(C3C(C#N)=C(N)Oc4n[nH]c(C)c43)o2)cc1 (stereo unspecified) the results were PriA SSB inh 2.6, Rv3671c inh -6.2, Mtb betalactam 98.4 and UGM FP inh -1.2.
For O=C1C(Cl)=C(NS(=O)(=O)c2ccc([N+](=O)[O-])cc2)C(=O)c2ccccc21 the results were PriA SSB inh 15.6, RecA intein inh 73.0*, Rv3671c inh 2.2, Mtb betalactam -0.4, UGM FP inh 1.2 and GFP chromo cs 3.63*.
`CCCN1CCCc2cc(CCNC(=O)OCC)ccc21` gave PriA SSB inh 71.0.
Screening O=C1C(Cc2ccccc2)Nc2ncnc(N3CCc4ccccc4C3)c2N1Cc1ccc(Cl)cc1 (stereo unspecified) returned PriA SSB inh -4.9, RecA intein inh 33.4*, Rv3671c inh -32.2, Mtb betalactam 2.6, UGM FP inh 0.6 and GFP chromo cs >38.
For CC(C)Cc1ccc(-c2cc(=O)[nH][nH]2)cc1 the results were PriA SSB inh -2.1, RecA intein inh 92.1*, Rv3671c inh 3.9, Mtb betalactam -1.6, UGM FP inh 2.0 and GFP chromo cs 2.6*.
Screening CS(=O)(=O)c1nc(-c2ccc(F)cc2)cc(C(F)(F)F)n1 returned PriA SSB inh -21.9.
For O=[N+]([O-])c1ccc(-[n+]2c(-c3ccccc3)cc(-c3ccccc3)cc2-c2ccccc2)cc1 the results were PriA SSB inh -7.6, RecA intein inh 0.4, Rv3671c inh 0.9, Mtb betalactam -3.6 and UGM FP inh 0.9.
Screening CC1=NN(Cc2ccccc2)C(=O)/C1=C\c1ccc(N(C)C)cc1 returned PriA SSB inh 5.1, RecA intein inh 93.9*, Rv3671c inh 0.3, Mtb betalactam -8.4, UGM FP inh 0.4 and GFP chromo cs inconclusive.
Screening O=C(CN1C(=O)S/C(=C\C=C\c2ccccc2)C1=O)Nc1ccc(C(=O)O)cc1 returned PriA SSB inh 5.5, RecA intein inh 35.3*, Rv3671c inh -67.6, Mtb betalactam 0.9, UGM FP inh 1.4 and GFP chromo cs >38.
`COc1cc(C2C(C#N)=C(N)Oc3n[nH]c(C)c32)ccc1OC(=O)c1ccccc1` (stereo unspecified) gave PriA SSB inh 1.3, RecA intein inh 38.4*, Rv3671c inh -5.7, Mtb betalactam 7.0 and UGM FP inh -4.2.
Screening COc1ccc(C(=O)NCCc2ccc3c(c2)CCCN3C)cc1 returned PriA SSB inh 33.3.
